We go through nine molecules from PubChem BioAssay.

Results filed as inconclusive are left out. Calls of active or inactive are those of the source.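 The calls were made as follows, unless noted: active = Her2 level under about 52% in both replicate screens, with viability over 70% of control (limit read from the data); inconclusive = Her2 under the limit in one screen only, or viability under 70%; inactive = Her2 level above the set limit.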

A short description of assay [1]: reducers of endogenous Her2 protein level, primary screen, SKBR3 breast tumor cells, AlphaScreen, ATP viability (AID 461).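 As to Her2 level: lower value means less Her2 protein in the cells.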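 As to viability: percent of carrier control wells set as 100% viability.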 The settings on record: 18-24 h, measured here: SKBR3 viability, ATP luminescence, at 10 µM.
The target of assay [2] is Receptor tyrosine-protein kinase erbB-2 (Homo sapiens) (UniProt P04626). Described as above. The settings on record: 18-24 h, at 10 µM, stronger effect = lower value.
Receptor tyrosine-protein kinase erbB-2 (Homo sapiens), sequence (P04626 whole entry, looked up): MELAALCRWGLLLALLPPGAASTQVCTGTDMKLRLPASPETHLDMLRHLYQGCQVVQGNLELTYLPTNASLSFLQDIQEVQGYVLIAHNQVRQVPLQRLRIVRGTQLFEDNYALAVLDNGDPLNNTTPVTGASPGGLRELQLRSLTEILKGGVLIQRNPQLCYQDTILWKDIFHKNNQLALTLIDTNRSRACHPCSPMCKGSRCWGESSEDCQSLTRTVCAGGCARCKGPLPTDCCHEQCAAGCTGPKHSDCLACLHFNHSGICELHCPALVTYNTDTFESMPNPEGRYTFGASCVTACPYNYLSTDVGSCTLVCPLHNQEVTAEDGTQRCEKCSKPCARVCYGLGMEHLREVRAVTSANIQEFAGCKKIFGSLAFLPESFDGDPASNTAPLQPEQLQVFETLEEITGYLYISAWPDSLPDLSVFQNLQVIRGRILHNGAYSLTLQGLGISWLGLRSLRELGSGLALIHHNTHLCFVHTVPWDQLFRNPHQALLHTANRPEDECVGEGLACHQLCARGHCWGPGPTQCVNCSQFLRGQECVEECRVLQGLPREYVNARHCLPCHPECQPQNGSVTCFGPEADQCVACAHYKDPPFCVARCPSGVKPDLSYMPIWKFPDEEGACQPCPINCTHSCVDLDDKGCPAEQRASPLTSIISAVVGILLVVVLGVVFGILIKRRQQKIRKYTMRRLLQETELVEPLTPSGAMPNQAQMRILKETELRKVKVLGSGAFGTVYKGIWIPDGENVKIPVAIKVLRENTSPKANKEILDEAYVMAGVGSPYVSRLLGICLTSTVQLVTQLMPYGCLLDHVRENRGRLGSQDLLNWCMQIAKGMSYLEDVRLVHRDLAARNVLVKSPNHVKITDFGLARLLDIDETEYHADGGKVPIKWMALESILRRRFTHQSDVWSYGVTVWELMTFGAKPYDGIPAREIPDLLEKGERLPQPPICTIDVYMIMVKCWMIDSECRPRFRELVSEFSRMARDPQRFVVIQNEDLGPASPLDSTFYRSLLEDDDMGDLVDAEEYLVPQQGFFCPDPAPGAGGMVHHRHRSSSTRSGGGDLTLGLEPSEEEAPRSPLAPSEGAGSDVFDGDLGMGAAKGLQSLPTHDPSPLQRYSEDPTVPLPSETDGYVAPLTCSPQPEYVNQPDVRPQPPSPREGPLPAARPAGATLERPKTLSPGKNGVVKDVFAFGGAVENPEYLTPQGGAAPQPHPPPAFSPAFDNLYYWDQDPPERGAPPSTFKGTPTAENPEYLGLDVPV
The nature of assay [3]: SK-BR-3 cell growth inhibitors, pilot screen, 24 h, human (AID 572;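 active = viability at or below 10% of carrier control in both of two separate runs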;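 also: compound exposure lasted between 18 and 24 h rather than exactly 24 h; 100% = carrier-treated control wells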). The settings on record: SK-BR-3 viability, CellTiter-Glo luminescence, at 10 µM, stronger effect = lower value. (In ATP-based viability assays light output follows the ATP content of the culture.)
Assay [4] is described as follows: HUVEC growth inhibition – cell-based, human, primary screen (AID 575;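 active = viability at or below 30% in both replicate assays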;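 also: 100% = median of untreated cell wells with 0.1% DMSO on each plate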). The settings on record: HUVEC proliferation, CellTiter-Glo luminescence, 72 h; at 10 µM; stronger effect = lower value.
Assay [5] in a line: growth inhibitors of H69AR lung tumor, primary screen, human, duplicate replicates (AID 580;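 active = viability at or under a set limit in both replicates, limit being median viability minus 3 SD, cut at about 48% in these data, passing the limit was not always enough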;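 also: 100% = mean luminescence of untreated wells and 0% = no signal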). The settings on record: H69AR lung tumor cells viability, ATP luminescence, 72 h; at 10 µM; stronger effect = lower value.
Assay [6] in a line: reversal of MRP1-mediated doxorubicin resistance, pilot screen, H69AR cells, doxorubicin co-treatment (AID 601;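 active = viability loss from added drug above about 55%, and viability with drug at most 40%, in both replicates, limit read from the data, passing the limit was not always enough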). The settings on record: CellTiter-Glo, 72 h, at 10 µM; for differential viability (reversal): stronger effect = higher value.
Assay [7] can be described thus: 384-well plate pilot, post-Golgi transport modulator project, inhibition of yeast transport mutant growth (AID 636; in the data active = inhibition above about 31%). The settings on record: absorbance 615 nm, about 18 h, stronger effect = higher value.
Assay [8] in a line: growth suppression of yeast trafficking mutant, preliminary HTS, modulators of trafficking downstream of Golgi apparatus project, 1536-format plate, OD 615 nm (AID 637; in the data active = inhibition above about 30%). The settings on record: yeast transport mutant growth, absorbance 615 nm, 18 h; stronger effect = higher value.
Assay [9] is described as follows: OD615 S. cerevisiae growth inhibition, permissive medium, pilot counter-assay, permissive growth control for S. cerevisiae lifespan shortening project (AID 705;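 active = growth inhibition above 25% in both replicates, a cutoff set 3 SD above the mean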). The settings on record: OD615, 24 h, at 10 µM, stronger effect = higher value.
The nature of assay [10]: Restrictive medium S. cerevisiae growth inhibition, OD615, pilot screen of yeast lifespan reduction project, restrictive growth control (AID 706;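 active = growth inhibition above a set limit, 3 SD over mean compound inhibition, in both replicates, cut at about 43% in these data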;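 also: modified DeaD lifespan yeast strain shifted to restrictive glucose medium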). The settings on record: OD615, 48 h, at 10 µM, stronger effect = higher value.
The nature of assay [11]: viability gain of MRP-1-high H69AR cells under doxorubicin, pilot screen, MRP-1 activator project, CellTiter-Glo, duplicate (AID 807;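 active = viability increase at or above a cutoff of the median across tested compounds plus 3 SD, cut at about 8.5% in these data, passing the limit was not always enough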;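 also: compound pretreatment 18-22 h then 72 h combined with doxorubicin; 0% = doxorubicin alone and 100% = vehicle without doxorubicin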). The settings on record: H69AR viability with doxorubicin, CellTiter-Glo luminescence; at 10 µM; stronger effect = higher value.
Assay [12] in a line: growth suppression of beta-catenin knockout HCT116, pilot screen, human colon tumor cells (AID 823;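 active = cell viability at or below a set limit in both duplicate runs, the limit being the all-compound median minus 4 SD, cut at about 23% in these data, passing the limit was not always enough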;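 also: 0% = wells killed by 20 µM Hyamine and 100% = untreated DMSO cell wells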). The settings on record: CellTiter-Glo, 60 h, at 10 µM, stronger effect = lower value.
A short description of assay [13]: growth suppression of PTEN-deleted HCT116, pilot screen, cell-based, HCT116 clonal line, CellTiter-Glo (AID 824;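 active = viability at or below 27.92% in each of two runs, the all-compound median minus 4 SD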;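 also: 0% = 20 µM Hyamine control and 100% = vehicle cell control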). The settings on record: 60 h, at 10 µM, stronger effect = lower value.
The nature of assay [14]: inhibitors of the yeast RAM network, pilot screen, dse1pr::URA3 reporter, 5-FOA selection (AID 869;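 active = inhibition over a set limit, the all-compound mean plus 3 SD, in both replicate runs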;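 also: 0% = DMSO wells with no growth and 100% = 10 µM 1-NA-PP1 with full growth; RAM network block rescues cells from 5-FOA so hits raise OD615 growth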). The settings on record: S. cerevisiae dse1pr::URA3 5-FOA growth, OD615, 2 d; at 10 µM; stronger effect = higher value; strain carries analog-sensitive mutant Cbk1 kinase.
The nature of assay [15]: RAM signaling pathway blockade in yeast – S. cerevisiae, Pdr1DBD-CYC8 efflux-inhibited sensitized strain, primary screen (AID 1298;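 active = RAM network inhibition above 8.4% in each of two replicates, 3 SD over the compound average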;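 also: 0% = DMSO untreated cells without growth and 100% = 10 µM 1-NA-PP1 full growth; higher means more yeast growth rescued from 5-FOA killing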). The settings on record: S. cerevisiae cbk1-as DSE1-URA3 strain, 5-FOA growth OD615, 2 d; at 50 µM; stronger effect = higher value.
The mark [16] stands for this setting: H69AR cells + 2 uM doxorubicin, measured here: viability with 2 uM doxorubicin, stronger effect = lower value.
Setting [17] is: H69AR cells, compound alone cytotoxicity.

Consider `CCOC(=O)N1CCC(NC(=O)C2CCCN(C(=O)c3cc4sccc4n3C)C2)CC1` (stereo not drawn), for which the viability (commonly a read-out of living cells in per cent, often relative to untreated cells) in assay [1] was 113%; in [3], 113% (inactive); in assay [4], 82.2% (inactive); in assay [5] it was 94.8% (inactive); in [6] (setting [16]), 95.7%; in [6] (setting [17]), 94.8%. Moreover, the viability in [12] was 96.7% (inactive); in assay [13], 95.7% (inactive). Moreover, the Her2 level in assay [2] is 114% (inactive). In [6] (H69AR cells + 2 uM doxorubicin), the differential viability (reversal) was -0.91% (inactive). The inhibition (as a rule, the relative decrease from the control value, in per cent) in [7] is -2.4% (inactive); in [8], -0.83% (inactive); in assay [14], 0.665% (inactive). In addition, the growth inhibition in [9] is -18% (inactive); in [10], -12.6% (inactive). Besides, the viability increase in assay [11] was 0.63% (inactive). The RAM network inhibition in [15] is 0.11% (inactive).
`CCn1cc(C(=O)NCCC2=CCCCC2)c(=O)c2cc(S(=O)(=O)N(C)C)ccc21`: the viability in [1] is 82.5%; in [3] it was 82.5% (inactive); in [4], 70.4% (inactive); in assay [5] it was 71.7% (inactive); in assay [6] (setting [16]), 62.1%; in assay [6] (setting [17]), 71.7%. In addition, the results for the viability in [12] and in assay [13] were 86.4% (inactive) and 72.6% (inactive), respectively. The Her2 level in assay [2] is 98.5% (inactive). For the same molecule, the differential viability (reversal) in assay [6] (H69AR cells + 2 uM doxorubicin) is 9.64% (inactive). Also, the figures for the inhibition in assay [7], in assay [8] and in [14] were -4.67% (inactive), -3.61% (inactive) and 1.37% (inactive), respectively. Further, the growth inhibition in assay [9] was -14.2% (inactive); in assay [10] it was -29.6% (inactive). In addition, in assay [11], the viability increase was -4.4% (inactive). Moreover, the RAM network inhibition in assay [15] is 1.83% (inactive).
With `Cc1occc1C(=O)N1CCN(c2ncccn2)CC1`, the viability is 87% in [1]; 87% (inactive) in [3]; 99.6% (inactive) in assay [4]; 95.8% (inactive) in assay [5]; 86.9% in [6] (setting [16]); 95.8% in [6] (setting [17]). Moreover, the values for the viability in [12] and in assay [13] were 101% (inactive) and 91.9% (inactive), respectively. Further, in [2], the Her2 level was 118% (inactive). Besides, the differential viability (reversal) in assay [6] (H69AR cells + 2 uM doxorubicin) was 8.91% (inactive). For the same molecule, the values for the inhibition in [7], in assay [8] and in assay [14] were 2.56% (inactive), -5.83% (inactive) and 1.98% (inactive), respectively. The growth inhibition in assay [9] is -15.2% (inactive); in [10] it was -1.04% (inactive). In [11], the viability increase is -0.73% (inactive). In addition, the RAM network inhibition in [15] was 1.89% (inactive).
With `CC(C)c1nnc(NC(=O)Cc2cccs2)s1`, the viability in assay [1] is 106%; in assay [3], 106% (inactive); in [4], 106% (inactive); in assay [5], 96.7% (inactive); in assay [6] (setting [16]) it was 90.6%; in [6] (setting [17]), 96.7%. Moreover, the viability is 99.5% (inactive) in [12] and 94.8% (inactive) in [13]. Moreover, the Her2 level in assay [2] is 92% (inactive). The differential viability (reversal) in [6] (H69AR cells + 2 uM doxorubicin) was 6.08% (inactive). Also, the values for the inhibition in [7], in [8] and in [14] were -2.53% (inactive), 1.48% (inactive) and 2.64% (inactive), respectively. Besides, the results for the growth inhibition in assay [9] and in assay [10] were -2.5% (inactive) and -0.8% (inactive), respectively. In [11], the viability increase is -0.07% (inactive). Further, the RAM network inhibition in assay [15] is 0.83% (inactive).
Consider `COc1ccc(OC)c(C(=O)c2ccc(C(=O)O)cc2)c1`, for which the viability in assay [1] is 120%; in assay [3] it was 120% (inactive); in assay [4], 87.2% (inactive); in assay [5], 103% (inactive); in assay [6] (setting [16]), 96.5%; in [6] (setting [17]) it was 103%. Moreover, the viability in assay [12] is 105% (inactive); in [13], 103% (inactive). For the same molecule, the Her2 level in assay [2] was 107% (inactive). Also, the differential viability (reversal) in assay [6] (H69AR cells + 2 uM doxorubicin) is 6.11% (inactive). The inhibition was -3.73% (inactive) in assay [7], 1.94% (inactive) in assay [8] and 1.67% (inactive) in assay [14]. Also, the growth inhibition in assay [9] was -10.1% (inactive); in assay [10], -16.1% (inactive). Further, the viability increase in assay [11] was 0.88% (inactive). The RAM network inhibition in [15] was 0.12% (inactive).
Consider `COC(=O)C1(C#N)C(c2ccccc2)C1(C(=O)OC)C(=O)OC` (stereo not drawn), for which the viability was 117% in [1]; 117% (inactive) in [3]; 105% (inactive) in assay [4]; 102% (inactive) in [5]; 90.8% in assay [6] (setting [16]); 102% in assay [6] (setting [17]). For the same molecule, the values for the viability in [12] and in assay [13] were 77.4% (inactive) and 97.7% (inactive), respectively. Also, in assay [2], the Her2 level is 90% (inactive). Also, the differential viability (reversal) in assay [6] (H69AR cells + 2 uM doxorubicin) is 11.3% (inactive). The inhibition is -3.47% (inactive) in assay [7], 0.65% (inactive) in assay [8] and 1.43% (inactive) in assay [14]. Also, the growth inhibition in assay [9] was -6.71% (inactive); in assay [10], -6.54% (inactive). For the same molecule, the viability increase in assay [11] was -1.92% (inactive). The RAM network inhibition in [15] was 2.51% (inactive).
`CCOC(=O)CCc1c(C)nc2cc(-c3ccc(F)cc3)[nH]n2c1=O`: the viability in assay [1] was 97%; in assay [3], 97% (inactive); in assay [4] it was 97.6% (inactive); in assay [5] it was 101% (inactive); in [6] (setting [16]), 92.2%; in assay [6] (setting [17]), 101%. For the same molecule, the figures for the viability in assay [12] and in assay [13] were 95.8% (inactive) and 95.1% (inactive), respectively. Besides, in [2], the Her2 level is 99% (inactive). Besides, the differential viability (reversal) in assay [6] (H69AR cells + 2 uM doxorubicin) was 8.37% (inactive). Besides, the inhibition in assay [7] was -5.45% (inactive); in assay [8], -7.33% (inactive); in assay [14], 1.8% (inactive). Moreover, the figures for the growth inhibition in assay [9] and in assay [10] were -13.1% (inactive) and -4.2% (inactive), respectively. For the same molecule, the viability increase in assay [11] was -1.53% (inactive). The RAM network inhibition in assay [15] was 1.51% (inactive).
For `CC(C)NC(=O)c1ccc2c(c1)nnn2C`, the viability in assay [1] was 94%; in assay [3], 94% (inactive); in assay [4], 87.6% (inactive); in assay [5] it was 99.4% (inactive); in assay [6] (setting [16]) it was 98.8%; in [6] (setting [17]) it was 99.4%. The viability is 106% (inactive) in [12] and 105% (inactive) in assay [13]. Further, the Her2 level in [2] is 84% (inactive). In [6] (H69AR cells + 2 uM doxorubicin), the differential viability (reversal) is 0.56% (inactive). Moreover, the inhibition in [7] is -4.05% (inactive); in assay [8], -4.92% (inactive); in [14], 2% (inactive). The figures for the growth inhibition in assay [9] and in assay [10] were -7.61% (inactive) and -12.3% (inactive), respectively. Besides, the viability increase in [11] was 0.39% (inactive). Moreover, the RAM network inhibition in assay [15] was 1.32% (inactive).
As to `Cn1cc(Cl)c(C(=O)N(Cc2ccccc2)c2ccccn2)n1`, the viability is 98% in [1]; 98% (inactive) in assay [3]; 101% (inactive) in assay [4]; 92.2% (inactive) in assay [5]; 93.2% in assay [6] (setting [16]); 92.2% in assay [6] (setting [17]). Further, the results for the viability in assay [12] and in [13] were 93.3% (inactive) and 94.7% (inactive), respectively. In assay [2], the Her2 level is 116% (inactive). For the same molecule, the differential viability (reversal) in assay [6] (H69AR cells + 2 uM doxorubicin) was -1.01% (inactive). The inhibition in assay [7] was 1.33% (inactive); in assay [8], 2.33% (inactive); in [14] it was 1.62% (inactive). The figures for the growth inhibition in assay [9] and in assay [10] were -8.19% (inactive) and -1.84% (inactive), respectively. Moreover, the viability increase in [11] is -0.96% (inactive). Further, in assay [15], the RAM network inhibition was 7.22% (inactive).
